Laboratory results from PubChem BioAssay AID2132 (NMMLSC, 2009).
Active and inactive are the calls of the source.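 How the source made its calls: active means inhibition above 20%; inactive means the rest.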 Peptide text beside a SMILES is read from it. * marks the point of attachment. Cbz = O=C(OCc1ccccc1)*

Assay: inhibition of 26S proteasome fluorogenic peptide cleavage, counter-screen for 26S proteasome disassembly project, biochemical, fluorogenic peptides, secondary (AID 2132)
Conditions: yeast 26S proteasome, fluorogenic peptide cleavage rate; with Suc-LLVY-amc; at 100 µM; hits give high values

CC(C)C[C@@H](C=O)NC(=O)[C@H](CC(C)C)NC(=O)[C@H](CC(C)C)NC(=O)OCc1ccccc1 (Cbz-Leu-Leu-Leu-aldehyde)
inhibition: 97% (active)

CC(=O)N1C(=O)C(=C2C=C(C)OC(C)=C2)c2ccccc21
inhibition: 45% (active)
